# Data as given in PubChem BioAssay AID2638 (Johns Hopkins Ion Channel Center, 2010).
# The source made the active and inactive calls.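 Rule for the calls: active = compound restoring hERG potassium channel current, after block by a reference inhibitor, at any concentration tried; inactive = no current restored at any concentration tried.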
# Biological target: Voltage-gated inwardly rectifying potassium channel KCNH2 (Homo sapiens) (UniProt Q12809)
# Experiment: concentration dependence of hERG rescue from dofetilide, dose response, manual patch clamp, HEK293 cells (AID 2638)
# Settings: tail current; current remaining: measured here: rescue from 100 nM dofetilide block, at 50 µM, stronger effect = higher value unless noted; series mostly up to 100 µM; potentiation: at the top concentration
# Chain of Voltage-gated inwardly rectifying potassium channel KCNH2 (Homo sapiens) (Q12809 whole entry, looked up): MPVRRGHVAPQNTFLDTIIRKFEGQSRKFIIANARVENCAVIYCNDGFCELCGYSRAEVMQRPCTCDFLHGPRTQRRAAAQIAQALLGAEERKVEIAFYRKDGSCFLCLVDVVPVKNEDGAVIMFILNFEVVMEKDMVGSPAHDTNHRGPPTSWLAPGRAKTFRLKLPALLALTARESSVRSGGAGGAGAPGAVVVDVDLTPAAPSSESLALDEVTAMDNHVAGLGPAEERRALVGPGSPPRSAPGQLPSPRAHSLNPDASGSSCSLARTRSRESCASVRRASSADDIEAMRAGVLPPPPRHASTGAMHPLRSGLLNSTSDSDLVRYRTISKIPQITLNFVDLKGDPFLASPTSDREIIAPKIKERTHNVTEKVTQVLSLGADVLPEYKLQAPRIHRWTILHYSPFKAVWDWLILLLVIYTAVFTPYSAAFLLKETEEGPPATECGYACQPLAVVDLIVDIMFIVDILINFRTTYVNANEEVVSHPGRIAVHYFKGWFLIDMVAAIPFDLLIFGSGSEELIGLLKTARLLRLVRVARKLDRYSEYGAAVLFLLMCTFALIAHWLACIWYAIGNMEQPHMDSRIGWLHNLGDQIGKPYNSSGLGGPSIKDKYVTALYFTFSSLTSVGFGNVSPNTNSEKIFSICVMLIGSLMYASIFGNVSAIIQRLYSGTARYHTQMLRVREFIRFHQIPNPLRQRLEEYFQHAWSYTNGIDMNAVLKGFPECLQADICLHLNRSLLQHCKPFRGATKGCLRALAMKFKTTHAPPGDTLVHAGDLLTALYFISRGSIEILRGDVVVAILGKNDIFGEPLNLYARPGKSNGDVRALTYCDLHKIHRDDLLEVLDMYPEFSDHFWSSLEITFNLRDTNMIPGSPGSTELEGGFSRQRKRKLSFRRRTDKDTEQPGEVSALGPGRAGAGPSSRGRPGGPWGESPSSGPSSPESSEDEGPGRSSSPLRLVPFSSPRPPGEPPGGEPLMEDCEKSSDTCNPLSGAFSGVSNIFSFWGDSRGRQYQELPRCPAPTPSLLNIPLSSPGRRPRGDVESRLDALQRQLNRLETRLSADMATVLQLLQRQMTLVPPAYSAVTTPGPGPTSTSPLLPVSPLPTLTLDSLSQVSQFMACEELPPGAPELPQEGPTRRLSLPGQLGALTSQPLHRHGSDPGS
SMILES,current remaining,potentiation
CCC1CCCCN1C(=S)NC(=O)c1cccs1 (centres undefined),"46.5% [measured here: rescue from 100 nM dofetilide block, at 10 µM, stronger effect = higher value]",–
O=C(COc1ccc2ccccc2c1Br)Nc1cccnc1,1%,383% (inactive)
O=C(O)c1cc(Cl)ccc1Nc1nc2cc(Cl)ccc2o1,4.15%,–
